# Assay results published in PubChem BioAssay AID1259389 (Center for Chemical Genomics, University of Michigan, 2018).
# Out of some 100,000 compounds screened, about 620 (0.62%) were called active. How the source made its calls: active means z-score of 3 or more in at least 2 runs; inactive means the rest. Only a selection was taken, and actives are over-represented in it overall.
# Assay: TAR RNA-Tat peptide displacers, HIV-1, primary screen, biochemical, FRET, FAM/TAMRA-labeled Tat (AID 1259389)
# Settings: HIV-1 TAR RNA, Tat peptide displacement FRET; hits give high values
row,Structure (SMILES),z-score
1,CC(=O)N[C@H]1CN2CC[C@H](O)[C@@H]2[C@@H](O)[C@@H]1O,0.34 (inactive)
2,CCC1c2cccn2-c2ccccc2CN1C(=O)Nc1ccc(F)c(Cl)c1 (stereo not given),1.12 (inactive)
3,O=C(O)C1CSC(c2cccnc2)N1 (stereo not given),3.48 (active)
4,CN1CC=C(c2noc(CCC(=O)Nc3ccc(Cl)cn3)n2)CC1,1.39 (inactive)
5,c1ccc2sc(N3CCNCC3)nc2c1,-0.36 (inactive)
6,C=CCOc1ccc(C2SCC(=O)Nc3n[nH]c(C)c32)cc1 (stereo not given),1.1 (inactive)
7,CC(C)(C)[C@]1(O)C[C@@H]2OC(=O)C[C@@]23C(=O)O[C@@H]2OC(=O)[C@H](O)[C@]213,2.75 (inactive)
8,C#CCOc1ccc(C2SCC(=O)Nc3n[nH]c(C)c32)cc1OC (stereo not given),1.62 (inactive)
9,CCC(CC)n1[nH]c(=O)c2c1NC(=O)CSC2c1ccc(Br)cc1 (stereo not given),0.25 (inactive)
10,Cc1nn2c3cc(N4CCNCC4)ccc3nc2c2ccccc12,3.84 (active)
